From PubChem BioAssay come the findings set out here.

Structures are written as SMILES. The source made the active and inactive calls.

The subject of assay [1] is Human papillomavirus type 1a protein E7 (residues 44-93). Kind of assay: HPV1a E7 fragment binders on microarrays, primary screen, biochemical, small-molecule microarray, residues 44-93, 635 nm fluorescence (AID 1108).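 Further: E7 fragment applied at 1 µg/mL in TBST for 1 h at 4 C; score combines spot fluorescence with its signal to noise ratio.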 The settings on record: small-molecule microarray binding, fluorescence 635 nm; higher = more signal.
Assay [2] in a line: modulators of HCV replicon luciferase signal, primary screen, HCV replication inhibitor project, Huh7 cells, luciferase reporter (AID 1109).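 Further: huh7 hepatoma cells harbouring a luciferase neomycin HCV replicon reporter; luciferase luminescence as measure of HCV replicon replication; test concentration not given here.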 Conditions: 48 h, higher = more signal. On the technique in general: A replicon is a self-replicating genome or part of one, used to study replication in cells.
The target of assay [3] is Left-right determination factor 2 (Homo sapiens) (UniProt O00292). The assay is described as follows: LEFTY2 binders on small-molecule microarrays, primary screen, biochemical, small-molecule microarray, 635 nm fluorescence scan (AID 1110). The settings on record: LEFTY2 binding, higher = more signal.
Chain of Left-right determination factor 2 (Homo sapiens) (O00292 whole entry, looked up): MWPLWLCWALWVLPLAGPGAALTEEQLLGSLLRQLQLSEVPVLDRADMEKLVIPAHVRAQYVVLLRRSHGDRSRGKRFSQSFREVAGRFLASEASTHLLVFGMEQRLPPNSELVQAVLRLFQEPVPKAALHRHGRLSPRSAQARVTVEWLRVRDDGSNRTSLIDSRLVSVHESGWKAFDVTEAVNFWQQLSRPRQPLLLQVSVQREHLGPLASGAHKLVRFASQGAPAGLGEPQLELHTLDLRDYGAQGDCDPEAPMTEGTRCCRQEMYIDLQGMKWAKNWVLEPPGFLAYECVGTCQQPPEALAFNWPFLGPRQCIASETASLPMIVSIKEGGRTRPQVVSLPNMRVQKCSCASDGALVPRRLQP
In assay [4] the target is Calmodulin-1 (Homo sapiens) (UniProt P0DP23). The assay is described as follows: CALM1 binders on microarrays, EGTA buffer, profiling panel, biochemical, small-molecule microarray, Cy5-labelled CALM1 (AID 1111).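 Further: labelled calmodulin applied in Tris saline Tween buffer holding calcium plus EGTA and DTT.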 The settings on record: Cy5-CALM1 binding fluorescence, higher = more signal.
Assay [5] has the same target. Kind of assay: calcium-bound CALM1 binders on microarrays, profiling panel, artefact control for SMM control-protein annotation, biochemical, small-molecule microarray, Cy5-labelled CALM1, plus calcium (AID 1112).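 Further: score merges spot fluorescence with signal to noise from triplicate slides.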 Conditions: Cy5-CALM1 binding fluorescence, higher = more signal.
Assay [6] is described as follows: small-molecule microarray binders of probe aWnt5a, primary screen, biochemical, biotinylated probe, 635/667 nm fluorescence (AID 1113).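 Further: score merges 667 nm fluorescence intensity with signal-to-noise per printed feature.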 Conditions: higher = more signal.
Assay [7] can be described thus: small-molecule microarray binders of probe aShh, primary screen, biochemical, biotinylated probe, 635/667 nm fluorescence (AID 1114).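 Further: probe is biotin-labelled aShh protein from a stem cell growth factor screen; measures binding of labelled protein to compounds printed on the slide; score merges feature fluorescence at 667 nm with signal-to-noise.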 Conditions: higher = more signal.
A short description of assay [8]: small-molecule microarray binders of probe aNog, primary screen, biochemical, biotinylated probe, 635/667 nm fluorescence (AID 1115).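 Further: probe is biotinylated aNog protein used at 0.15 µg/mL for 1 h at 4 C; z-score combines 667 nm fluorescence of each spot with its signal to noise.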 Conditions: higher = more signal.
Assay [9] concerns the target Torsin-1A-interacting protein 1 (Homo sapiens) (UniProt Q5JTV8). The assay is described as follows: LAP1 binders from COS7 cell lysate, primary screen, small-molecule microarray, 635/667 nm fluorescence (AID 1116). The settings on record: COS7-hLAP1 lysate binding, 635 nm fluorescence, higher = more signal.
The target in assay [10] is Alpha-bungarotoxin (Bungarus multicinctus) (UniProt P60615). The assay is described as follows: alpha-bungarotoxin binders on microarray, profiling panel, artefact control for SMM control protein annotation, biochemical, small-molecule microarray, Alexa647 label, 635/667 nm fluorescence (AID 1117). Conditions: alpha-BTX-A647 binding fluorescence, higher = more signal.
Chain of Alpha-bungarotoxin (Bungarus multicinctus) (P60615 whole entry, looked up): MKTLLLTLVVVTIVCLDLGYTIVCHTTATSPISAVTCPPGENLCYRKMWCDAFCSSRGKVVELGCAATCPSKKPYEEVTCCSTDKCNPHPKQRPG
Another assay deals with Albumin (Bos taurus) (UniProt P02769). Kind of assay: bovine serum albumin binders on microarray, profiling panel, artefact control for SMM control protein annotation, biochemical, small-molecule microarray, Alexa647 label, 635/667 nm fluorescence (AID 1118).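 Further: score merges 667 nm emission intensity and signal-to-noise per printed compound spot.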 Conditions: BSA-A647 binding, fluorescence 635 nm, higher = more signal.
Chain of Albumin (Bos taurus) (P02769 whole entry, looked up): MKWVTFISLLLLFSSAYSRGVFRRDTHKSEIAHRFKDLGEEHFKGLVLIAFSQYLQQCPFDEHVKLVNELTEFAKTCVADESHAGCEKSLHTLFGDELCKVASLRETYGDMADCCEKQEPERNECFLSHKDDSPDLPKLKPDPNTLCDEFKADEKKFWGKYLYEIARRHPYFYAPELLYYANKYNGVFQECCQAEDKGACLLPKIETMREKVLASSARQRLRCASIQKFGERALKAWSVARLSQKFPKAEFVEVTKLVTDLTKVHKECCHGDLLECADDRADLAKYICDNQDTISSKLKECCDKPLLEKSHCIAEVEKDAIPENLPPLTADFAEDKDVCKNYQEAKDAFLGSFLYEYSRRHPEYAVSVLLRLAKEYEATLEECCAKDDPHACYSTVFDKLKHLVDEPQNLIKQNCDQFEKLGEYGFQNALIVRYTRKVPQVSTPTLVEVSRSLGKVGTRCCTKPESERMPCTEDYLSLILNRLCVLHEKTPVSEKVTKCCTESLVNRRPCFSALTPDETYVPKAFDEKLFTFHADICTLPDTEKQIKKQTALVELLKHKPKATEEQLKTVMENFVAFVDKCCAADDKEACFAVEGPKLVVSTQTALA
A short description of assay [11]: small-molecule microarray binders of probe aXIP, primary screen, biochemical, NeuroSMM set, 635/667 nm fluorescence (AID 1119).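 Further: probe is the protein aXip251-270 applied at 1 µg/mL to compound-printed slides; binding of probe to printed compounds measured as 667 nm fluorescence plus signal to noise.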 The settings on record: higher = more signal, called active from +8 up or from −8 down.
Assay [12] is described as follows: small-molecule binders of probe aNOTCH3, primary screen, biochemical, small-molecule microarray, 635/667 nm fluorescence (AID 1120).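 Further: probe is a biotin-tagged antibody raised against NOTCH3 rather than NOTCH3 protein; score merges spot fluorescence near 667 nm with spot signal to noise.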 The settings on record: higher = more signal.
The nature of assay [13]: small-molecule binders of probe aNOTCH2, primary screen, biochemical, small-molecule microarray, 635/667 nm fluorescence (AID 1121).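 Further: score merges feature fluorescence read at 667 nm with its signal to noise.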 The settings on record: higher = more signal.
Assay [14] addresses Carbonic anhydrase 2 (Homo sapiens) (UniProt P00918). Kind of assay: CAII small-molecule binders, profiling panel, biochemical, small-molecule microarray, Alexa647-labelled CAII (AID 1122). Conditions: CAII-A647 binding fluorescence, higher = more signal.
The nature of assay [15]: COS7 lysate on small-molecule microarray, probe aHis, 635 nm (AID 1123).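 Further: z-score combines 667nm fluorescence intensity with signal-to-noise per printed compound spot.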 Conditions: COS7 cell lysate, fluorescence, higher = more signal.
The nature of assay [16]: compound binding in COS7 lysate, probe aLAP1, primary screen, cell lysate, small-molecule microarray (AID 1124).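 Further: lysate comes from COS7 cells expressing LAP1 and is applied at 0.3 µg/mL; score merges spot fluorescence near 667 nm with signal-to-noise over triplicate slides.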 The settings on record: probe aLAP1, fluorescence, higher = more signal.
A further assay concerns Sam68 (KHDRBS1). Kind of assay: Sam68 small-molecule binders, primary screen, biochemical, small-molecule microarray, 635 nm fluorescence (AID 1125).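 Further: score merges 667 nm channel intensity with signal to noise over triplicate slides.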 Conditions: small-molecule microarray binding, higher = more signal.
Assay [17] concerns Chordin-like protein 2 (CHRDL2). The assay is described as follows: CHRDL2 small-molecule binders, primary screen, biochemical, small-molecule microarray, 635 nm fluorescence (AID 1126).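 Further: printed compound slides probed with Chrdl2 protein at 4 µg/mL for 1 h at 4 C; score merges 667 nm emission intensity with signal to noise over three replicate slides.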 Conditions: small-molecule microarray binding, fluorescence 635 nm; higher = more signal.
For assay [18], the target named is Concanavalin-A (Canavalia ensiformis) (UniProt P02866). The assay is described as follows: ConA small-molecule binders, primary screen, artefact control for SMM control protein annotation, biochemical, small-molecule microarray, Alexa647 label, 635 nm (AID 1127).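 Further: z combines 667 nm emission intensity with signal-to-noise across three replicate slides.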 Conditions: ConA-A647 binding fluorescence, higher = more signal.
Chain of Concanavalin-A (Canavalia ensiformis) (P02866 whole entry, looked up): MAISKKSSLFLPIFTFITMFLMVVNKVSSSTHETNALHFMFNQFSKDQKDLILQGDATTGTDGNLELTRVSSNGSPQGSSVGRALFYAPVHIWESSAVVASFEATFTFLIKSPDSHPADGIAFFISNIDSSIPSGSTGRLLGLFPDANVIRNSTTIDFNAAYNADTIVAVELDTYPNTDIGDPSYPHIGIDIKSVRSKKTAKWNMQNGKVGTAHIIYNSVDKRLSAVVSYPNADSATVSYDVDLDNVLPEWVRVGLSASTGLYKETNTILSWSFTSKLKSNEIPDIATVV

Chain of Torsin-1A-interacting protein 1 (Homo sapiens) (Q5JTV8 whole entry, looked up): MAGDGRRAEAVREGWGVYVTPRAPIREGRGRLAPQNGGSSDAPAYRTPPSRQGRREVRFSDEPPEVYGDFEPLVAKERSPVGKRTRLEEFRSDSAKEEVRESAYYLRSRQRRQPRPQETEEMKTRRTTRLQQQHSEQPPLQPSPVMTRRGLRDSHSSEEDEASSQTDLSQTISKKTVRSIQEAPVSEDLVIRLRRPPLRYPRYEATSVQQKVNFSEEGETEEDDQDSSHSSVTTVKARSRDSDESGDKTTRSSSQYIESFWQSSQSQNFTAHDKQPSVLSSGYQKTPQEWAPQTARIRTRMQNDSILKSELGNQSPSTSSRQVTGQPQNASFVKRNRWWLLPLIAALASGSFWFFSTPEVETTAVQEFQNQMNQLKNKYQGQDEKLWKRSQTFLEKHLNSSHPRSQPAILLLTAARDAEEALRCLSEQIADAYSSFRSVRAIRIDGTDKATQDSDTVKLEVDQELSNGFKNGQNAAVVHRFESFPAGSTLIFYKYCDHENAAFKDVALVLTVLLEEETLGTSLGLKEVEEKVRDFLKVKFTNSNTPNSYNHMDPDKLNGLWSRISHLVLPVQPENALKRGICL

Regarding `Cc1ccc(/C=C/C=O)cc1`, the composite z-score in [1] is 0.134; in assay [3], -0.419; in assay [4], 0.619; in assay [5], -0.524; in assay [6] it was -0.213; in assay [7], -0.0146. The composite z-score in assay [8] was -0.299; in [9], -0.0785; in assay [10] it was 0.185; with Albumin (Bos taurus), 0.931; in assay [12], -0.217; in [13], -0.117. For the same compound, the composite z-score in [14] was -0.287; in assay [15], 0.206; in assay [16], 0.127; with Sam68 (KHDRBS1), -0.912; in assay [17], 0.24; in assay [18] it was -0.156. Moreover, the z-score in assay [2] came out at 0.626. Further, the composite Z-score in assay [11] was 0.421 (inactive).
Turning to `C=C(C(=O)CC[C@H](OC(C)=O)c1ccccc1OCCO)C(C)C`, the composite z-score in assay [1] is -0.949; in assay [3], -0.343; in assay [4] it was -0.296; in assay [5], -1.33; in [6], -0.119; in assay [7], -0.352. Moreover, the composite z-score in assay [8] is -0.124; in assay [9], 4.35; in assay [10], -0.423; with Albumin (Bos taurus), 0.0421; in [12], 0.029; in assay [13] it was -0.0325. Besides, the composite z-score in assay [14] was -0.371; in assay [15], -0.754; in [16], 1.87; in the assay on Sam68 (KHDRBS1), -0.4; in assay [17], -0.163; in [18] it was -0.104. This compound returned a z-score in [2] of -4.51. Further, the composite Z-score in [11] was -0.361 (inactive).
Turning to `COC(=O)[C@]1(CCC(=O)OC(C)(C)C)N=C(c2ccc(OCCCO)cc2)O[C@@H]1c1ccccc1`, the composite z-score in assay [1] was 0.529; in [3], -1.45; in assay [4], -0.221; in assay [5], 0.271; in assay [6], -0.0405; in assay [7] it was 0.04. Besides, the composite z-score came to 1.24 in assay [8]; 1.79 in assay [9]; 1.29 in assay [10]; 0.0503 in the assay with Albumin (Bos taurus); 0.0834 in [12]; 0.153 in assay [13]. The composite z-score in assay [14] was 0.687; in [15] it was 1.83; in assay [16], 0.569; in the assay on Sam68 (KHDRBS1), -0.116; in assay [17], -0.483; in assay [18] it was 0.259. The same compound yielded a z-score in assay [2] of -2.73. In assay [11], the composite Z-score was 1.55 (inactive).
In the case of `COCCOC(=O)N1C(=O)[C@@]2(c3cc(C#Cc4ccc(OC)cc4)ccc31)[C@H](c1ccc(O)cc1)N1[C@H](c3ccccc3)[C@H](c3ccccc3)OC(=O)[C@H]1[C@@H]2C(=O)Nc1nc2ccccc2s1`, the composite z-score in [1] was 1.37; in [3], 0.389; in assay [4] it was 1.18; in [5] it was 0.907; in assay [6], -0.0778; in [7], -0.262. The composite z-score in assay [8] was -0.129; in [9] it was 0.373; in assay [10], 0.912; with Albumin (Bos taurus), 0.576; in [12], -0.0299; in assay [13], -0.124. Also, the composite z-score in [14] was 0.537; in [15] it was 1.54; in assay [16], -0.0159; in the assay on Sam68 (KHDRBS1), 1.3; in assay [17], 0.0727; in assay [18] it was 1.16. The same compound showed a z-score in assay [2] of -1. In assay [11], the composite Z-score is 0.303 (inactive).
Consider `O=C1NC(=O)C2C1C=CC(C(O)C=Cc1ccc([N+](=O)[O-])cc1)N2Nc1ccc(Cl)cc1Cl` (stereo not given), for which the composite z-score was 0.0788 in assay [1]; 0.0391 in [3]; 2.14 in assay [4]; 0.713 in [5]; -0.031 in assay [6]; 0.317 in [7]. Also, the composite z-score in assay [8] worked out at 0.0884; in assay [9] it was 1.52; in assay [10], 1.49; with Albumin (Bos taurus), 0.89; in [12], 0.405; in assay [13] it was 0.39. Moreover, the composite z-score in [14] is 0.76; in assay [15], 2.07; in assay [16], 1.01; in the assay with Sam68 (KHDRBS1), 0.756; in [17], 0.397; in assay [18], 0.76. This compound also returned a z-score in assay [2] of 0.498. The composite Z-score in assay [11] is 0.541 (inactive).
With `COCCOC(=O)N1C(=O)[C@@]2(c3ccccc31)[C@H](C(=O)N1CCCCCCC1)[C@H]1C(=O)O[C@H](c3ccccc3)[C@H](c3ccccc3)N1[C@@H]2c1ccc(OCCO)cc1`, the composite z-score is 1.63 in assay [1]; 1.91 in [3]; 3.2 in assay [4]; 1.76 in assay [5]; 1.65 in assay [6]; 3.65 in assay [7]. For the same compound, the composite z-score came to 3.67 in [8]; 5.73 in assay [9]; 4.02 in [10]; 0.445 with Albumin (Bos taurus); 2.33 in assay [12]; 1.21 in [13]. The composite z-score turned out to be 1.09 in [14]; 5.19 in assay [15]; 1.31 in [16]; 1.32 with Sam68 (KHDRBS1); 1.68 in assay [17]; 1.28 in [18]. The same compound showed a z-score in assay [2] of -2.07. Also, in [11], the composite Z-score was 10.1 (active).
